The source of these data is PubChem BioAssay.

Structures are written as SMILES. Values without a mark were called inactive. For some assays here: Potency and affinity values are given separately. Calls of active or inactive are those of the source. Unless noted, the rule behind the calls is not given here.

A short description of assay [1]: antimalarial activity against Dd2 strain (AID 2302;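 active = growth inhibition above 50% at the single 2 µM test dose, taken to imply half-maximal potency below 2 µM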;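 note: 0% = DMSO untreated growth and 100% = chloroquine plus artemisinin killed control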). The settings on record: P. falciparum Dd2 in RBCs, LDH growth readout, 72 h; at 2 µM; stronger effect = higher value.
A short description of assay [2]: human hepatoma cell viability loss – ATP luminescence, cytotoxicity control for P. falciparum antimalarial project, primary screen (AID 2303;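 active = inhibition above 50%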;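 note: 0% = DMSO wells and 100% = digitonin-killed cells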). Particulars: HepG2 viability, 24-48 h, at 10 µM, stronger effect = higher value.
Assay [3] deals with L-lactate dehydrogenase (Plasmodium falciparum (isolate CDC / Honduras)) (UniProt Q27743). Kind of assay: PfLDH activity inhibition – cell lysate, 3D7 strain, counter-screen for P. falciparum growth inhibition project (AID 2304).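 Note: 0% = vehicle and 100% = reference inhibitor.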 Particulars: P. falciparum 3D7 crude extract, LDH APAD/NBT absorbance; at 2 µM; stronger effect = higher value. Background: Counterscreens check selectivity or assay interference.

A short description of assay [4]: inhibition of 3D7 malaria parasite growth – strain 3D7 (AID 2306).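 Note: 0% = DMSO wells and 100% = chloroquine plus artemisinin control wells.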 The settings on record: P. falciparum 3D7 erythrocytic growth, LDH absorbance, 72 h; at 2 µM; stronger effect = higher value.
Assay [5] addresses Calcium-dependent protein kinase 1 (Plasmodium falciparum (isolate 3D7)) (UniProt P62344). Kind of assay: PfCDPK1 kinase inhibitors, biochemical, TCAMS library (AID 1159585; cut-off not given, nearly all actives have IC50 up to about 0.98 µM;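 note: inhibitors leave more ATP so luminescence rises with inhibition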). The settings on record: recombinant PfCDPK1, Kinase-Glo ATP depletion luminescence. For orientation: In Kinase-Glo more light means more ATP remaining.
Assay [6] concerns the target Plasmodium falciparum protein kinase 6 (PK6, PF3D7_1337100) (UniProt Q8IDW1). Kind of assay: PfPK6 kinase inhibitors, biochemical, TCAMS library (AID 1159586). Particulars: recombinant PfPK6, Kinase-Glo ATP depletion luminescence.
The target of assay [7] is Protein kinase 7 (PK7), Plasmodium falciparum 3D7 (PF3D7_0213400) (UniProt Q7YTF7). Kind of assay: inhibition of Plasmodium PK7 catalytic activity – biochemical, TCAMS antimalarial set, Kinase-Glo luminescence (AID 1159587). Particulars: recombinant PfPK7, Kinase-Glo ATP depletion luminescence.
Assay [8] addresses Calcium-dependent protein kinase 4 (Plasmodium falciparum (isolate 3D7)) (UniProt Q8IBS5). As to the kind of experiment: PfCDPK4 kinase inhibitors, biochemical, TCAMS library (AID 1159588; cut-off not given, nearly all actives have IC50 up to about 0.91 µM). The settings on record: recombinant PfCDPK4, Kinase-Glo ATP depletion luminescence.

L-lactate dehydrogenase (Plasmodium falciparum (isolate CDC / Honduras)), sequence (Q27743 whole entry, looked up): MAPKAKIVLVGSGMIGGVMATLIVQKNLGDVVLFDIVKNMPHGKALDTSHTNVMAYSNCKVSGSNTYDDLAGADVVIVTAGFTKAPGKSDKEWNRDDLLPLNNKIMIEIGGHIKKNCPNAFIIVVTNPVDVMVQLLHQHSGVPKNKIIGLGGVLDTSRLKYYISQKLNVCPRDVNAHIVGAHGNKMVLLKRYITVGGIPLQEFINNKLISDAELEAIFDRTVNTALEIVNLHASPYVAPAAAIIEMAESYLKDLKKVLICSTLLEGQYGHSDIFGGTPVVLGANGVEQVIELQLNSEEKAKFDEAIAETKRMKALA
Calcium-dependent protein kinase 1 (Plasmodium falciparum (isolate 3D7)), sequence (P62344 whole entry, looked up): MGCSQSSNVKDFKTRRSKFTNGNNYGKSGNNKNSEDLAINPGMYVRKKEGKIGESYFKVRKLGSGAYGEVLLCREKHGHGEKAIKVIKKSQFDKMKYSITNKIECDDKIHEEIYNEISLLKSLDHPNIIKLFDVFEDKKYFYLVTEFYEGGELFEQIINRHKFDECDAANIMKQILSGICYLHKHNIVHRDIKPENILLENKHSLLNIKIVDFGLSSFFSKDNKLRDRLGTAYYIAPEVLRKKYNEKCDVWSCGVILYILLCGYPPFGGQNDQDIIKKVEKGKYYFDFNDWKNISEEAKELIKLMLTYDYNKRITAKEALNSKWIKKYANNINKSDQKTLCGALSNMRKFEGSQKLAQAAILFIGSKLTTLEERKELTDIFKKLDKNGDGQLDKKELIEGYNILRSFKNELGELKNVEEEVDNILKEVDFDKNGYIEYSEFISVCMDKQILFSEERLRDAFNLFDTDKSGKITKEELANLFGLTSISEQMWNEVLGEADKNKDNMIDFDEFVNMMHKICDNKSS
Protein kinase 7 (PK7), Plasmodium falciparum 3D7 (PF3D7_0213400), sequence (Q7YTF7 1-343): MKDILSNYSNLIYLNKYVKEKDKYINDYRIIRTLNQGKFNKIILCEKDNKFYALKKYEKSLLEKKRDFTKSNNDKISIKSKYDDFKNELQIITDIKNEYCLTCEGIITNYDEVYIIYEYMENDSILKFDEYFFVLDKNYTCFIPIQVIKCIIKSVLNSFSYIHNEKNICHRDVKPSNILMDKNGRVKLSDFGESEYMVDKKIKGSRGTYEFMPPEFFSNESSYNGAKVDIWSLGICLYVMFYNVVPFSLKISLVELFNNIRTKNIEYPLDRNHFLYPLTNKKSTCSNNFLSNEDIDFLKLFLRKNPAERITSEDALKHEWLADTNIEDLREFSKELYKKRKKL
Calcium-dependent protein kinase 4 (Plasmodium falciparum (isolate 3D7)), sequence (Q8IBS5 whole entry, looked up): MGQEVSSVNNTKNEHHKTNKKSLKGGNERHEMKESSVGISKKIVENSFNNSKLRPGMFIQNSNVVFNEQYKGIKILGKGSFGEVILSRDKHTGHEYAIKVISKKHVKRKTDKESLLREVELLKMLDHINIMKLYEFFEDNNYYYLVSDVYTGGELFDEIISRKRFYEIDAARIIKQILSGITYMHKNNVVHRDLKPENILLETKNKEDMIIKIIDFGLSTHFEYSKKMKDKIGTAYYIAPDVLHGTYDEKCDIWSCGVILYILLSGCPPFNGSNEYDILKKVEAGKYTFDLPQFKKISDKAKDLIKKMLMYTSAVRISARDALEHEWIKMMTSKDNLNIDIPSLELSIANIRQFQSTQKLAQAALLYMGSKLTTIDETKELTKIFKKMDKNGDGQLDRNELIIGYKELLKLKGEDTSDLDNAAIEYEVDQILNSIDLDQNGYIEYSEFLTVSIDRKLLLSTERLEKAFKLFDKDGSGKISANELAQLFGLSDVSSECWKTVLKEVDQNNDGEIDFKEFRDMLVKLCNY
Plasmodium falciparum protein kinase 6 (PK6, PF3D7_1337100), sequence (Q8IDW1 1-305): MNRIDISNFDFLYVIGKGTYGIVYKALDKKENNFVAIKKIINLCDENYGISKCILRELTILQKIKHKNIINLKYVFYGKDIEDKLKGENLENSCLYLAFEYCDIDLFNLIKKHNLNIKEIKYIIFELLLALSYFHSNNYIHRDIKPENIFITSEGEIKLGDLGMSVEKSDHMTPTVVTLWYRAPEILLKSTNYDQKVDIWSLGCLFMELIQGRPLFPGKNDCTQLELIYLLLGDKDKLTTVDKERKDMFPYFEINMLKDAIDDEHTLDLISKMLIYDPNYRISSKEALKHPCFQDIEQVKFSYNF

A word on the inhibition: it is the relative decrease from the control value, in per cent. With `O=C(/C=C/c1ccc(Cl)c(Cl)c1)NCCCCCN1CCC(c2c[nH]c3ccc(O)cc23)CC1`, the growth inhibition in assay [1] is 0%; in assay [4] it was 101% (active). Besides, the inhibition in assay [2] is 20%; in assay [3], 3%. Moreover, the result in assay [5], in assay [6], in assay [7] and in assay [8] was inactive.

On to `Cc1onc(-c2ccccc2Cl)c1C(=O)Nc1cc(Cl)c(Cl)cc1Cl`, for which the growth inhibition in assay [1] is 57% (active); in assay [4], 90% (active). Also, the inhibition in assay [2] is 3%; in assay [3] it was 7%. The result in assay [5], in assay [6], in assay [7] and in assay [8] was inactive.

For `Cc1ccc(NC(=O)Cc2noc(CC3CCCN3C(=O)N[C@@H](C)c3ccccc3)n2)cc1` (some centres not stated), the results for the growth inhibition in assay [1] and in assay [4] were 90% (active) and 95% (active), respectively. Moreover, the inhibition was 1% in assay [2] and -1% in assay [3]. In addition, the result in assay [5], in assay [6], in assay [7] and in assay [8] was inactive.

Regarding `COc1ccc2nccc([C@@H](O)CN3CCC(NCc4cc5oc(=O)[nH]c5cc4F)CC3)c2c1`, the growth inhibition is 4% in assay [1] and 99% (active) in assay [4]. In addition, the inhibition is -9% in assay [2] and -2% in assay [3]. The result in assay [5], in assay [6], in assay [7] and in assay [8] was inactive.

For the molecule `CN1CCCC(CN2CCN(Cc3ccc(-c4ccc(-c5nc6ccc(F)cc6[nH]5)cc4)cc3)CC2)C1` (configuration not stated), the growth inhibition in assay [1] was 98% (active); in assay [4] it was 100% (active). In addition, the inhibition in assay [2] is 90% (active); in assay [3], -1%. The result in assay [5], in assay [6], in assay [7] and in assay [8] was inactive.

As for `FC(F)(F)c1ccc(NC(=S)N2CCC(CCN3CCC(c4c[nH]c5ccccc45)CC3)CC2)cc1`, the results for the growth inhibition in assay [1] and in assay [4] were 37% and 98% (active), respectively. Further, the inhibition in assay [2] was 44%; in assay [3], 0%. In addition, the result in assay [5], in assay [6], in assay [7] and in assay [8] was inactive.

For `COc1ccc2nccc([C@@H](O)CN3CCC(NCCOc4ccncc4)CC3)c2c1`, the growth inhibition was -1% in assay [1] and 100% (active) in assay [4]. Moreover, the results for the inhibition in assay [2] and in assay [3] were 11% and 1%, respectively. For the same molecule, the outcome in assay [5], in assay [6], in assay [7] and in assay [8] was inactive.

On to `CC(C)c1cccc(OCC2CCN(c3ncc(C(=O)NC4CC4)cc3Cl)CC2)c1`, for which the growth inhibition is 95% (active) in assay [1] and 94% (active) in assay [4]. The inhibition was 9% in assay [2] and -1% in assay [3]. Further, the result in assay [5], in assay [6], in assay [7] and in assay [8] was inactive.

For `COc1ccc2c(C)cc(NCCCN(C)C)nc2c1`, the growth inhibition is 19% in assay [1] and 95% (active) in assay [4]. The inhibition in assay [2] is 10%; in assay [3], 3%. Also, the outcome in assay [5], in assay [6], in assay [7] and in assay [8] was inactive.

`COc1ccc2ncn(-c3ccc(C(N)=O)c(OCc4ccccc4C(F)(F)F)c3)c2c1`: the growth inhibition in assay [1] is 100% (active); in assay [4] it was 98% (active). Also, the inhibition was 18% in assay [2] and 3% in assay [3]. For the same molecule, the result in assay [5], in assay [6], in assay [7] and in assay [8] was inactive.

In the case of `Cn1nc(-c2cccc(CNC3CCc4ccccc43)c2)c2cnc(NC3CCCC3)nc21` (configuration not stated), the growth inhibition was 23% in assay [1] and 100% (active) in assay [4]. Besides, the inhibition is 14% in assay [2] and -1% in assay [3]. Moreover, the outcome in assay [5], in assay [6], in assay [7] and in assay [8] was inactive.

For `CC(C)(C)c1ccc(CN2CCC(CNC(=O)c3cc(-c4cccc(C(F)(F)F)c4)cs3)C2)cc1` (configuration not stated), the growth inhibition was 84% (active) in assay [1] and 100% (active) in assay [4]. Further, the inhibition in assay [2] is 80% (active); in assay [3], 1%. In addition, the result in assay [5], in assay [6], in assay [7] and in assay [8] was inactive.

For `Cc1ccc2c(NN=Cc3ccc(N(C)C)cc3)cc(C)nc2c1`, the growth inhibition is 46% in assay [1] and 99% (active) in assay [4]. In addition, the inhibition is -9% in assay [2] and 8% in assay [3]. Also, the result in assay [5], in assay [6], in assay [7] and in assay [8] was inactive.

Turning to `Cc1cnc(CN(Cc2ccc(-c3ccc(CNCCc4ccc(S(C)(=O)=O)cc4)cn3)cc2)C(=O)c2ccc([N+](=O)[O-])c(C)c2)cn1`, the growth inhibition was 15% in assay [1] and 93% (active) in assay [4]. Besides, the inhibition was -4% in assay [2] and 4% in assay [3]. For the same molecule, the outcome in assay [5], in assay [6], in assay [7] and in assay [8] was inactive.

For `COCCNCc1cccc(-c2ccc3c(Nc4ccc(F)cc4Cl)ccnc3c2)c1`, the growth inhibition was 100% (active) in assay [1] and 103% (active) in assay [4]. The values for the inhibition in assay [2] and in assay [3] were 8% and 3%, respectively. Besides, the outcome in assay [5], in assay [6], in assay [7] and in assay [8] was inactive.

For `Cc1cc(C)c(-c2n[nH]c3c2C(c2cccc(Cl)c2)N(Cc2ccco2)C3=O)c(O)c1` (configuration not stated), the growth inhibition in assay [1] was 89% (active); in assay [4], 96% (active). For the same molecule, the inhibition in assay [2] is -3%; in assay [3] it was -1%. In addition, the result in assay [5], in assay [6], in assay [7] and in assay [8] was inactive.

For `CC(C)CCN=C(N)Nc1ccc(OCCCCCOc2ccc(NC(N)=NCCC(C)C)cc2)cc1`, the growth inhibition in assay [1] was 67% (active); in assay [4], 85% (active). Further, the inhibition was 14% in assay [2] and 6% in assay [3]. Further, the result in assay [5], in assay [6], in assay [7] and in assay [8] was inactive.

`CCCCCn1c(Sc2ccc(C#N)c([N+](=O)[O-])c2)nnc1-c1ccccc1`: the growth inhibition in assay [1] was 15%; in assay [4], 93% (active). The inhibition was 22% in assay [2] and -2% in assay [3]. Further, the result in assay [5], in assay [6], in assay [7] and in assay [8] was inactive.

Turning to `Cc1c(CC(=O)NCCC2CCN(CCCCCNC(=O)/C=C/c3ccc(Cl)c(Cl)c3)CC2)sc2ccc(Cl)cc12`, the growth inhibition in assay [1] was 8%; in assay [4] it was 92% (active). The figures for the inhibition in assay [2] and in assay [3] were 59% (active) and 0%, respectively. The outcome in assay [5], in assay [6], in assay [7] and in assay [8] was inactive.
